According to PubChem BioAssay (NCI):
Where “and” joins values, the source holds several entries; their conditions need not be identical. Identical values can stand only once. The panel holds about 79,000 compounds, 15% with a hit somewhere; the sample as a whole holds those more often. Where a structure was tested more than once in an assay, its records may differ in their call. Calls of active or inactive are those of the source. Cut-off read from the data, not from the text of the source: active = growth inhibition above about 70%; inactive = the rest.

Key:
[1] = NCI Yeast Anticancer Drug Screen. Data for the rad50 strain (AID 155);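 note: 0% = growth of vehicle-only cultures of the same strain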; settings: S. cerevisiae rad50 strain growth inhibition, stronger effect = higher value
Outline: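 Genetically altered yeast (DNA repair pathway); compound treatment; growth inhibition vs vehicle ctrl.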

[2] = NCI Yeast Anticancer Drug Screen. Data for the mec2-1 strain (AID 157); settings: S. cerevisiae mec2-1 strain, stronger effect = higher value
Outline: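 Readout is yeast growth inhibition, normalised to vehicle-treated controls, in the mec2-1 strain exposed to compound.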

[3] = NCI Yeast Anticancer Drug Screen. Data for the sgs1 mgt1 strain (AID 161);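 note: 0% = growth of cultures given vehicle only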; settings: S. cerevisiae sgs1 mgt1 strain, stronger effect = higher value
Outline: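 Percent growth inhibition was derived by comparing compound-exposed mutant yeast with vehicle-exposed cultures. The strain carries alterations in DNA damage repair.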

[4] = NCI Yeast Anticancer Drug Screen. Data for the bub3 strain (AID 167); settings: S. cerevisiae bub3 mutant strain, stronger effect = higher value
Outline: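 Yeast carrying a defined mutation is treated with each compound, and growth is compared with that of vehicle-exposed cells to give inhibition.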

[5] = NCI Yeast Anticancer Drug Screen. Data for the mlh1 rad18 strain (AID 175); settings: S. cerevisiae mlh1 rad18 strain growth inhibition, stronger effect = higher value
Outline: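 Test agents were incubated with a yeast strain of defined genotype (DNA damage repair defect). Inhibition of growth was derived by comparison with vehicle-exposed cultures.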

[6] = NCI Yeast Anticancer Drug Screen. Data for the cln2 rad14 strain (AID 165);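 note: 0% = growth equal to vehicle treated cultures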; settings: S. cerevisiae cln2 rad14 strain, stronger effect = higher value
Outline: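 Relative to vehicle controls, growth inhibition of compound-treated cln2 rad14 yeast was recorded.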

[7] = NCI Yeast Anticancer Drug Screen. Data for the wt2 strain (AID 169);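 note: 0% = growth of vehicle-treated yeast cultures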; settings: S. cerevisiae wt2 strain growth inhibition, stronger effect = higher value
Outline: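 Values express reduction in yeast growth under compound treatment, referenced to vehicle-treated cells.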

[8] = at 5.0 µM (retest, dose inferred, filed as 0.5)
[9] = at 50.0 µM (retest, dose inferred, filed as 5.0)

Measured: growth inhibition

NS(=O)(=O)c1ccc(Nc2c3ccccc3nc3c(C(=O)N4CCN(CCO)CC4)cccc23)cc1
inactive: [1]; [8] 61% | [1]; [9] 61% | [1]; at 50.0 µM 38.6% | [2]; [8] 39% | [2]; [9] 39% | [2]; at 50.0 µM 40.7% | [3]; [8] 60% | [3]; [9] 60% | [3]; at 50.0 µM 24.4% | [4]; [8] 32% | [4]; [9] 32% | [4]; at 50.0 µM 23.9% | [5]; [8] 30% | [5]; [9] 30%
active: [5]; at 50.0 µM 79.8%

CCSSC(=Nc1ccccc1)OCC(C)C
active: [1]; [9] 91% | [2]; [9] 70% | [2]; at 50.0 µM 80.4% | [6]; [9] 92% | [4]; [9] 97% | [4]; at 50.0 µM 84.4% | [5]; [9] 82% | [5]; at 50.0 µM 80%
inactive: [1]; [8] 17% | [1]; at 50.0 µM 62% | [2]; [8] 18% | [6]; [8] 50% | [6]; at 50.0 µM 30.8% | [4]; [8] 52% | [5]; [8] 23%

OCCNc1nc(NCCO)c2nc(-c3ccccc3)c(-c3ccccc3)nc2n1
88% (active) and 51% (inactive): [3]; [9]
inactive: [1]; [8] 8% and -2% | [1]; [9] 61% and 43% | [1]; at 50.0 µM -2.2% and 58% | [2]; [8] -3% and 1% | [2]; [9] 45% | [2]; at 50.0 µM -0.45% and 43.8% | [3]; [8] -9% and 0% | [3]; at 50.0 µM 0.6% and 57.6% | [6]; [8] 6% and -2% | [6]; [9] 37% and 32% | [6]; at 50.0 µM -7.45% and 49.8% | [5]; [8] 5% and -1% | [5]; at 50.0 µM 16.5% and 61.2%
89% (active) and 52% (inactive): [5]; [9]

OCC1OC(n2cnc3c(=S)nc[nH]c32)C(O)C1O (stereo not drawn)
inactive: [1]; [8] -3% | [1]; [9] -13% | [1]; at 50.0 µM -0.9% and -2.3% | [2]; [8] -14% | [2]; [9] -14% | [2]; at 50.0 µM 8.35% and -13.8% | [6]; [8] 20% | [6]; [9] -7% | [6]; at 50.0 µM 24.9% and -27% | [4]; [8] 0% | [4]; [9] -3% | [4]; at 50.0 µM 14.9% and -16.9% | [5]; [8] -13% | [5]; [9] -14% | [5]; at 50.0 µM 3.2% and -1.15%

CC(=O)OC1CC2C(C)(C)C(=O)C=C[C@]2(C)C2CCC3(C)C(=CC(=O)C3c3ccoc3)[C@]12C (stereo partly drawn)
inactive: [1]; [8] -4% | [1]; [9] 40% | [1]; at 50.0 µM 65.4% | [2]; [8] -8% | [2]; [9] 38% | [2]; at 50.0 µM 65.3% | [3]; [8] -1% | [6]; [8] 19% | [6]; [9] 52% | [6]; at 50.0 µM 18.7% | [4]; [8] 7% | [4]; [9] 58% | [4]; at 50.0 µM 56.9% | [5]; [8] -1% | [5]; [9] 52% | [5]; at 50.0 µM 56.4%
active: [3]; [9] 86% | [3]; at 50.0 µM 87%

C=C(C)C(=O)Oc1ccc(NC(=O)c2ccccc2)ccc1=O
active: [1]; [9] 96% and 95% | [1]; at 50.0 µM 92.5% and 96.7% | [2]; [9] 96% | [2]; at 50.0 µM 75.2% and 83.6% | [3]; [9] 95% and 98% | [3]; at 50.0 µM 96% and 94.3% | [6]; [9] 92% | [6]; at 50.0 µM 89.5% and 83.8% | [5]; [9] 98% | [5]; at 50.0 µM 96.8% and 96.6%
inactive: [1]; [8] 5% and -1% | [2]; [8] 2% and 26% | [3]; [8] 7% and 19% | [6]; [8] -1% and 1% | [5]; [8] 13% and 6%

CCCCCCCN
inactive: [1]; [8] 1% | [1]; at 50.0 µM 50% | [2]; [8] -9% | [2]; at 50.0 µM 20.9% | [3]; [8] -2% | [3]; at 50.0 µM 19.9% | [4]; [8] -2% | [4]; at 50.0 µM 12.1% | [5]; [8] -5% | [5]; at 50.0 µM 48.1%
active: [1]; [9] 89% | [2]; [9] 85% | [3]; [9] 91% | [4]; [9] 86% | [5]; [9] 88%

OC(CF)(c1ccc(Cl)cc1)c1ccc(Cl)cc1
inactive: [1]; [8] 37% | [2]; [8] 24% | [6]; [8] 39% | [4]; [8] 1% | [7]; at 1.2 µM 16% | [7]; at 3.7 µM 16% | [7]; at 11.0 µM 17% | [5]; [8] 39%
active: [1]; [9] 74% | [1]; at 50.0 µM 90.3% | [2]; [9] 75% | [2]; at 50.0 µM 92.5% | [6]; [9] 97% | [6]; at 50.0 µM 91.4% | [4]; [9] 91% | [4]; at 50.0 µM 91% | [7]; at 33.0 µM 93% | [7]; at 100.0 µM 99% | [5]; [9] 75% | [5]; at 50.0 µM 89%
